MPTP block: mitochondrial permeability transition pore inhibitors, primary screen, biochemical, isolated mouse mitochondria, absorbance. Ca2+ swelling absorbance, 30 min. inhibition, % at 10 µM. 360,000 tested, 1.4% active;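 active means inhibition of 50% or more, scaled per plate between neutral and stimulator controls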;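 further: 0% = DMSO wells given calcium and 100% = 1 mM EGTA wells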
tim23-1 inh: growth inhibitors of tim23-1 mutant yeast, primary screen, luminescence, uHTS; S. cerevisiae tim23-1 growth, BacTiter-Glo luminescence, 24 h; inhibition, % at 20 µM; 330,000 tested, 1.3% active; AID 463212, 2010;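 active means growth inhibition of the mutant yeast at or above 50%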;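 further: temperature-sensitive mutant grown at 25 °C; plate controls were DMSO-treated mutant yeast for no effect and medium wells lacking yeast for full effect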
Mdm2 MdmX PPI: inhibitors of human Mdm2-MdmX association, primary screen, cell-based, luminescence, split luciferase, SaOS-2, uHTS. Protein Mdm4 (Homo sapiens) + E3 ubiquitin-protein ligase Mdm2 (Homo sapiens), …. inhibition, % at 8 µM. 330,000 tested, 3% active. SaOS-2 split-luciferase Mdm2/MdmX complementation;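 active means inhibition of at least 50% at 8 µM in the primary screen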
Target sequence (O15151 whole entry, looked up): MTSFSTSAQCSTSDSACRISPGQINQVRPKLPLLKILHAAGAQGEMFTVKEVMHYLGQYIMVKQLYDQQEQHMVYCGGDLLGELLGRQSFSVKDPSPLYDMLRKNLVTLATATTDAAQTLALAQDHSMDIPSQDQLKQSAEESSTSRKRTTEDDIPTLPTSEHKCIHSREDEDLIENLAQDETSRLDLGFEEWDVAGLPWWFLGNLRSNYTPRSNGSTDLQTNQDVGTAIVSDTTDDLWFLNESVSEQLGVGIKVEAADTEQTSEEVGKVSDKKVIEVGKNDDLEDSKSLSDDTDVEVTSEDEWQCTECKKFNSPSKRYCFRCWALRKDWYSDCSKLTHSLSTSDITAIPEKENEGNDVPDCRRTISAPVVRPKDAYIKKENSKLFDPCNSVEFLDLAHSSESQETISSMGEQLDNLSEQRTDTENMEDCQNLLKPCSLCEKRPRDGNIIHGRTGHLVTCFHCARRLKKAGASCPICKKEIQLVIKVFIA
Target sequence (Q00987 whole entry, looked up): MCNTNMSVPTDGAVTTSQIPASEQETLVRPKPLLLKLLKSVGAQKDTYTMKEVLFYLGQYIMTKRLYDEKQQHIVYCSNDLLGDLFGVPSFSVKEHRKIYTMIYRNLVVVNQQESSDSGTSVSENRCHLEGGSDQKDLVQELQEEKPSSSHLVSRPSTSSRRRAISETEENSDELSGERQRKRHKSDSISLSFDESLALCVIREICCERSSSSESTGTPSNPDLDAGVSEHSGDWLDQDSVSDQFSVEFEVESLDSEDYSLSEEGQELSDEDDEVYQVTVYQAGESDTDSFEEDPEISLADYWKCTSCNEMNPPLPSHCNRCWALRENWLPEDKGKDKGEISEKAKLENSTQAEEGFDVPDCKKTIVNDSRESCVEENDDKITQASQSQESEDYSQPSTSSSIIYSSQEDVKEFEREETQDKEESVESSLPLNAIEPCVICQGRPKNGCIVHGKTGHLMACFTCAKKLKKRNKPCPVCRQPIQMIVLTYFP
tim10-1 inh: growth inhibitors of tim10-1 mutant yeast, primary screen, luminescence, uHTS; S. cerevisiae tim10-1 ts strain growth, BacTiter-Glo, 24 h; inhibition, % at 20 µM; 330,000 tested, 2.2% active; AID 463190, 2010;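 active means inhibition of at least 40%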;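 further: mutant grown at 25 °C; 0% = DMSO wells with yeast and 100% = wells holding no yeast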
TIM10 inh: growth inhibitors of isogenic TIM10 control yeast, primary screen, counter-screen for tim10-1 yeast inhibitor project, luminescence, uHTS. S. cerevisiae TIM10 strain growth, BacTiter-Glo luminescence, 24 h. inhibition, % at 10 µM. 330,000 tested, 1.4% active;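 active means inhibition of 40% or more at the single tested concentration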;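 further: wild-type TIM10 isogenic control strain grown at permissive 25 °C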
Mdm2 MdmX conf: Mdm2-MdmX complex disruptors, retested hits, confirmation, luminescence, single concentration. inhibition, % at 8 µM. 10,000 tested, 55% active. shares compounds with Mdm2 MdmX PPI. Mdm2-MdmX binding, luminescent assay; in the data active means inhibition above about 40%
FLuc counter: full-length luciferase signal inhibition, confirmation, counter-screen for Mdm2/MdmX interaction inhibitor project, cell-based, single concentration, SaOS-2 | inhibition, % at 8 µM | SaOS-2 full-length luciferase counterscreen, luminescence | 6,200 tested, 77% active | shares compounds with Mdm2 MdmX PPI;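 active means mean inhibition at 8 µM reaching about 37%, which flags the compound as non-specific, limit read from the data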;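 further: p53-null SaOS-2 cells with luciferase driven by a doxycycline-inducible promoter; compound on cells about two nights before reading with doxycycline added after day one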
* = called active by the depositor; · = no result given. Compounds with a hit are over-represented: about 6.3% of the library has one in this group of screens.

SMILES	MPTP block	tim23-1 inh	Mdm2 MdmX PPI	tim10-1 inh	TIM10 inh	Mdm2 MdmX conf	FLuc counter
Cc1cccc(NC(=O)CNC(=O)Cn2ncc(Cl)c(Cl)c2=O)c1C	0.2	-7.3	100.2*	-11.8	-7.2	56.0*	51.9*
C=C(C)[C@@H]1C2=CC(C(=O)OC)=C(C[C@H](C(=C)C)[C@H]3O[C@H]3C3=C[C@H]1OC3=O)O2	0.0	·	·	·	·	·	·
CCn1c(SCC(=O)NCCc2ccccc2)nc2c([nH]c3ccccc32)c1=O	0.0	-18.2	59.1*	-11.2	-8.7	32.3	·
COC(=O)NNC(=O)c1ccc(Cl)cc1Cl	-0.1	8.0	-28.8	6.6	1.4	·	·
Cc1ccc(Nc2nnc(SCC(=O)c3c(N)n(C4CC4)c(=O)[nH]c3=O)s2)cc1C	0.2	4.8	70.5*	-6.0	1.8	4.0	·
O=C(/C=C\c1ccco1)Nc1nc(-c2ccc3ccccc3c2)cs1	3.9	13.8	34.4	-10.4	8.1	·	·
COc1ccc(/C=N/Nc2nonc2N)cc1OC	1.1	9.0	51.0*	10.1	8.5	8.5	·
COc1ccc(CCNC(=O)c2cc3c(=O)n4cccc(C)c4nc3n(Cc3ccco3)c2=N)cc1OC	-1.8	15.3	100.3*	8.3	2.6	95.5*	2.6
Cc1ccc(C)c(NC(=O)C(Sc2nc3ccccc3c(=O)n2CC(C)C)c2ccccc2)c1 (centres undefined)	8.9	-13.8	83.5*	2.6	9.3	63.0*	82.7*
CCOc1ccccc1NC(=S)NCCc1ccc(F)cc1	-1.1	33.0	2.6	19.7	14.5	·	·
Cn1c(N2CCOCC2)nc2c1c(=O)n(Cc1ccc(Cl)cc1)c(=O)n2C	6.8	22.2	-15.0	-41.3	-26.0	·	·
Cc1nc(S(=O)(=O)N(C)c2ccccc2)c(C#N)c(C)c1Cl	-0.6	5.8	96.2*	18.6	6.5	93.4*	57.4*
COc1cc([C@@H]2c3cc4c(cc3[C@@H](O[C@@H]3O[C@@H]5CO[C@@H](C)O[C@H]5[C@H](O)[C@H]3O)[C@H]3COC(=O)[C@H]23)OCO4)cc(OC)c1O	-2.7	3.0	78.1*	12.5	0.4	60.4*	31.6
CCOc1ccc(S(=O)(=O)NCc2ccncc2)cc1NC(=O)c1ccccc1F	0.0	-15.6	66.5*	-7.0	-5.2	8.3	·
CNC(=O)C(=O)Nc1ccc2c(c1)N(S(=O)(=O)c1cccs1)CCC2	-1.8	30.4	14.3	24.5	22.0	·	·
COc1ccc(-c2nc3ccccc3c(C(=O)Nc3ccc(S(=O)(=O)Nc4cc(C)on4)cc3)c2C)cc1	-1.8	0.8	76.4*	-1.5	3.1	56.1*	53.4*
COC(=O)NC(=C(Cl)Cl)S(=O)(=O)c1ccccc1	0.7	-12.5	54.6*	-4.5	-42.9	15.3	·
CCOC(=O)C1CCN(c2cc3c(cc2NC(=O)c2ccc(F)cc2)n(C)c(=O)n3C)CC1	3.2	13.2	10.3	20.4	15.6	·	·
Cc1cccc(COC[C@H](Cc2ccccc2)N2CCN(C(=O)c3ccc(C(F)(F)F)cc3)CCC2=O)c1	-1.5	·	·	·	·	·	·
COc1cc(-c2cccc([C@H]3[C@@H]4C=CC[C@@H](C)[C@@H]4C(=O)N3Cc3ccccc3)c2)cc(OC)c1OC	-0.7	32.6	83.0*	14.9	2.3	35.0	·
C[C@@H]1CN([C@H](C)CO)C(=O)c2cc(Br)cnc2O[C@@H]1CN(C)Cc1ccc(F)cc1	0.2	·	·	·	·	·	·
O=C(OCc1nc2ccsc2c(=O)[nH]1)c1ccccc1	-0.9	10.4	7.4	0.6	-3.8	·	·
C/C(=N\N=C(N)N)c1ccc(Cl)c(Cl)c1	2.5	-7.8	56.3*	-6.6	9.0	38.0	·
O=C(Nc1ccc2oc(-c3ccncc3)nc2c1)c1ccccc1F	3.1	-4.4	-12.2	15.6	36.0	·	·
O=C(CCNC(=O)c1ccc([N+](=O)[O-])cc1)Nc1cc(C(F)(F)F)ccc1N1CCOCC1	-1.0	·	·	·	·	·	·
SMILES	MPTP block	tim23-1 inh	Mdm2 MdmX PPI	tim10-1 inh	TIM10 inh	Mdm2 MdmX conf	FLuc counter
Cc1c(CCC(C)C)c(=O)n2c([nH]c3ccccc32)c1C#N	48.7	15.3	72.6*	25.7	27.1	53.1*	44.8*
C[C@]12c3[nH]c4cc(-c5ccco5)ccc4c3CCN1C(=O)[C@@H](CC(=O)NCC13CC4CC(CC(C4)C1)C3)C[C@@H]2C(=O)N1CCOCC1	-0.9	36.5	85.2*	29.9	7.3	16.1	·
CCCCSc1nc(C)cc(SCC(=O)N/N=C/c2cccc(OC)c2O)n1	20.7	25.6	72.0*	19.0	20.0	79.5*	34.4
O=NN(CCCl)C(=O)NCC1=C[N+](=O)CC=C1	0.3	·	·	·	·	·	·
CCOc1ccc(OCC)c(NC(=O)CN2CCN(c3cc(C)ccc3C)CC2)c1	7.5	-1.4	32.5	-11.0	-6.7	·	·
O=C(N/N=C/c1c(F)cccc1Cl)C(=O)N1CCCCCC1	0.9	13.8	56.4*	17.1	12.0	-0.2	·
CCCC(=O)N(CCN1CCOCC1)c1nc2c(OC)ccc(C)c2s1	-0.8	1.4	16.0	10.3	3.4	·	·
COC(=O)c1ccccc1NC(=O)c1ccc2c(c1)OCCO2	-0.5	4.5	-0.6	22.4	29.8	·	·
CC(C)C(=O)OC/C(O)=C(\C#N)c1nc2ccccc2[nH]1	0.0	6.7	12.7	4.6	5.2	·	·
CCOC(=O)[C@]12CCCC=C1N(Cc1cccc3ccccc13)C(=O)[C@H](CC(=O)NCc1cccs1)C2	-3.4	·	·	·	·	·	·
Cc1ccc(C#CC[N+]2(CC#Cc3ccc(C)cc3)CCCCC2)cc1	11.3	-39.5	54.9*	-1.9	6.2	50.4*	52.1*
Cc1c(C(=O)NCc2ccc3c(c2)OCCO3)sc(=O)n1Cc1ccccc1F	-1.4	·	·	·	·	·	·
Cn1c(-c2ccccc2)cc2onc(-c3ccccc3)c2c1=O	0.0	45.1	61.6*	30.1	2.3	37.5	113.3*
Cc1ccc([N+](=O)[O-])cc1NC(=S)NC(=O)c1cccs1	0.9	-15.6	61.9*	0.9	-22.9	17.5	·
O=C(c1ccc2c(=O)n3c(nc2c1)CCCCC3)N1CCN(C(c2ccccc2)c2ccccc2)CC1	-1.6	19.6	63.1*	29.8	30.0	22.4	·
